# Source: the supplement of paper PMC9262897, “Low-cost anti-mycobacterial drug discovery using engineered E. coli” (Nature Communications, 2022)
# Where a name gives a salt, the structure may show the parent alone. ± gives the standard deviation of the averaged measurements.
# Tested on: E. coli TESEC Mtb Alr
# Assay: growth (OD600 after 10 h); higher = more growth (less inhibition)
# Settings: compound 0.1 mM
# Protocol: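 TESEC Mtb Alr E. coli, or the Alr+ wild-type control, in 384-well plates with Prestwick library compounds at 0.1 mM and 1% DMSO, across arabinose induction levels of 1E3 to 1E7 nM. Growth is read as OD600 after 10 h at 37 °C in triplicate biological replicates.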
# [1] = arabinose 1000 nM, raw OD600 reference: median of DMSO wells 0.294, cell-free background 0.041
# [2] = arabinose 10000 nM, raw OD600 reference: median of DMSO wells 0.264, cell-free background 0.041
# [3] = arabinose 100000 nM, raw OD600 reference: median of DMSO wells 0.201, cell-free background 0.041
# [4] = arabinose 1000000 nM, raw OD600 reference: median of DMSO wells 0.193, cell-free background 0.041
# [5] = arabinose 10000000 nM, raw OD600 reference: median of DMSO wells 0.146, cell-free background 0.041
Compound,growth [1],growth [2],growth [3],growth [4],growth [5]
CO[C@@H]1[C@@H](O[C@@H]2O[C@H](C)[C@@H](O[C@H]3C[C@@](C)(O)[C@@H](OC(=O)CC(C)C)[C@H](C)O3)[C@H](N(C)C)[C@H]2O)[C@@H](CC=O)C[C@@H](C)[C@@H](O)/C=C/C=C/C[C@@H](C)OC(=O)C[C@H]1OC(C)=O [Josamycin],0.04093 ± 5.8e-05,0.0406 ± 0.00026,0.04147 ± 0.00015,0.04073 ± 0.00029,0.04137 ± 5.8e-05
CC(C)c1c(C(=O)Nc2ccccc2)c(-c2ccccc2)c(-c2ccc(F)cc2)n1CC[C@@H](O)C[C@@H](O)CC(=O)O [Atorvastatin],0.177 ± 0.0077,0.108 ± 0.0075,0.168 ± 0.0033,0.0909 ± 0.0015,0.136 ± 0.0052
Cc1cnc(C(=O)NCCc2ccc(S(=O)(=O)NC(=O)NC3CCCCC3)cc2)cn1 [Glipizide],0.289 ± 0.0034,0.263 ± 0.0066,0.193 ± 0.019,0.183 ± 0.0084,0.141 ± 0.0039
CC[C@H](C)C(=O)O[C@H]1C[C@H](O)C=C2C=C[C@H](C)[C@H](CC[C@@H](O)C[C@@H](O)CC(=O)O)[C@H]21 [Pravastatin],0.309 ± 0.0081,0.297 ± 0.013,0.222 ± 0.024,0.185 ± 0.019,0.152 ± 0.0073
CN[C@H](CC(C)C)C(=O)N[C@H]1C(=O)N[C@@H](CC(N)=O)C(=O)N[C@H]2C(=O)N[C@H]3C(=O)N[C@H](C(=O)N[C@H](C(=O)O)c4cc(O)cc(O)c4-c4cc3ccc4O)[C@H](O)c3ccc(c(Cl)c3)Oc3cc2cc(c3O[C@@H]2O[C@H](CO)[C@@H](O)[C@H](O)[C@H]2O[C@H]2C[C@](C)(N)[C@H](O)[C@H](C)O2)Oc2ccc(cc2Cl)[C@H]1O [Vancomycin hydrochloride],0.084 ± 0.073,0.03873 ± 0.00032,0.0413 ± 0.0026,0.0388 ± 0.00044,0.0471 ± 0.0044
CCn1cc(C(=O)O)c(=O)c2cc(F)c(N3CCN(C)CC3)cc21 [Pefloxacine],0.0453 ± 0.00047,0.0396 ± 0.00047,0.0454 ± 0.0017,0.04 ± 0.00096,0.05157 ± 0.0004
O=c1cc(-c2ccc(O)c(O)c2)oc2cc(O)cc(O)c12 [Luteolin],0.0562 ± 0.0013,0.05 ± 0.0007,0.05233 ± 0.00025,0.0567 ± 0.0052,0.0518 ± 0.0022
COc1ccc(CC(C)NCC(O)c2ccc(O)c(NC=O)c2)cc1 (stereo not given) [Formoterol fumarate],0.298 ± 0.0087,0.293 ± 0.011,0.219 ± 0.024,0.18 ± 0.011,0.16 ± 0.0057
